# According to PubChem BioAssay (NCI):
# This is part of a sample that, as a whole, favours compounds with a hit. Of some 83,000 tested, about 20% had one in any assay.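 96-well plates, one dose, 48 hours. Percent growth reported; active if below 10.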 Unmarked numbers belong to inactive results. Calls of active or inactive are those of the source.
# System: MOLT-4 leukemia
# Assay: NCI-60 one-dose screen, 48 h (100 = growth as untreated, 0 = no growth, -100 = all killed)
# Details: 10 µM unless noted
# Procedure: Growth inhibition of the MOLT-4 human tumor cell line is measured as a screen for anti-cancer activity. Cells are grown in 96 well plates and exposed to the test compound for 48 hours. Compounds are tested at a single concentration, which is 10^-5 M for most compounds. The reported endpoint is percent growth (GI% or GIPRCNT), where numbers from 0 - 100% represent growth inhibition, and numbers from -100% - 0 represent cell death. For example, a value of 40 represents 60% growth inhibition. A value of 0 means no net growth occurred over the course of the experiment. A value of -40 indicates 40% of cells at the beginning of the experiment died by the end of the experiment. A value of -100 means all cells are dead at the end of the experiment.
# NCI-60 Human Tumor Cell Lines Screen was performed using the standard one-dose NCI protocol, which is described in more detail at https://dtp.cancer.gov/discovery_development/nci-60/default.htm.
# Compounds with GIPRCNT values below 10 were considered active. Activity score was based on GIPRCNT using the following formula: […]
# Score is 0 for GIPRCNT values of 100 or above, 50 for GIPRCNT values of 0, and 100 for GIPRCNT values of -100.
row,Structure (SMILES),growth
1,CCN1CCN(c2nc(NCCNc3ccnc4cc(Cl)ccc34)c3ccccc3n2)CC1,6.3% (active)
2,CC1=NN(c2nc(-c3ccc(Cl)cc3)c(C#N)c(N3CCOCC3)n2)C(=O)C1,92.1%
3,O=C1C=C(O)C(=O)C(CC2=C(O)C(=O)C=C(O)C2=O)=C1O,104%
4,CCOC(=O)n1cc(-c2nonc2-c2cn(C)c3ncccc23)c2ccccc21,69.8%
5,C=C1c2nc3ccccc3n2C=C(c2ccc(OC)cc2)N1Cc1ccccc1,71.5%
6,CN(C)S(=O)(=O)c1cccc(-c2nc3sc4c(c3c(=O)[nH]2)CCCC4)c1,56.9%
7,COc1ccc(NC2=C(Sc3nc(C)cc(C)n3)C(=O)N(Cc3ccccc3)C2=O)cc1Cl,45% [30 µM]
8,COc1ccc(-c2cc(C(=O)N=Nc3c(O)[nH]c4ccc(Br)cc34)no2)cc1,101%
9,COc1cc2c(cc1-c1c(C)noc1C)ncc1nc(C3CCOCC3)n([C@H](C)COC(F)F)c12,46.6%
10,COc1ccc(C2CC(c3ccc4ccccc4c3)=NN2/C=C2\SC(=S)N(NC(=O)Cc3ccccc3Nc3c(Cl)cccc3Cl)C2=O)cc1 (stereo not given),13.9%
11,O=C1/C(=C(/c2ccccc2)N2CCOCC2)Cc2ccccc21,22.7%
12,O=C1Nc2cc(-c3ccc(O)cc3)ccc2/C1=C/c1ccc[nH]1,7.4% (active)
13,COc1cc(CNc2oc(-c3ccccc3)c(-c3ccccc3)c2C#N)cc(CN2CCN(C)CC2)c1O,-13.7% (active)
14,O=C1OCC2=C1C(c1ccncc1)c1cc3c(cc1N2CCO)OCO3 (stereo not given),107%
15,Nc1nc2ccc3[nH]ncc3c2c2c1CCCC2,-2.01% (active)
16,Clc1ccc2c(NCCNc3nc(N4CCCCC4)nc4ccccc34)ccnc2c1,7.69% (active)
17,CCN(CC)c1ccc2c(c1)Oc1nc(N)c(C#N)c(N)c1C2Sc1ccc(SC)cc1 (stereo not given),-10.7% (active)
18,C#Cc1cccc(NC(=O)c2ccccc2NC(=O)C=C)c1,102% [8.25 µM]
19,CCc1nnc(CNc2ccc(Cl)cc2)o1,89.7%
20,CC(=O)c1nc2ccccc2n1CC(=O)c1cccc(Cl)c1,4.87% (active)

row,Structure (SMILES),growth
1,FC(F)(F)c1[nH]ncc1-c1nc2ccc3n[nH]c(C#Cc4cccnc4)c3c2c2c1CCCC2,14.9%
2,C=CC(=O)Nc1cccc(-c2nc(SC)nc(NCc3ccccc3)c2C#N)c1,49.1%
3,CCOc1cc2c(cc1OCC)C(c1cc(OC)c(O)cc1Cl)NCC2 (stereo not given),112%
4,NC(=NCCCC1(c2ccccc2)CCCC1)Nc1ccc(Cl)cc1,-0.285% (active)
5,O=C(C(=O)c1ccc2c(c1)OCO2)c1ccc2c(c1)OCO2,117%
6,Oc1ccccc1-c1nnc(CNc2ccc(Cl)cc2)o1,15.5%
7,Cc1ccc(/C=C2\SC(=S)N(CC(=O)NCCCN3CCOCC3)C2=O)cc1,101%
8,O=C1c2c(O)cc(O)cc2-c2c(-c3ccc(O)cc3)oc3cc(O)cc1c23,1.37% (active)
9,CCCCC(=O)OCC1OC(n2cnc3c(=S)nc[nH]c32)C(OC(=O)CCCC)C1OC(=O)CCCC (stereo not given),15.3%
10,O=C(Cc1ccccc1Nc1c(Cl)cccc1Cl)NN1C(=O)/C(=C/c2ccc(Br)cc2)SC1=S,107%
11,O=CNc1ccc2c(c1)Cc1cccc(NC=O)c1-2,75%
12,NC(=O)c1cc(Cl)ccc1NC(=O)/C=C/c1ccccc1,28.4%
13,COC(=O)c1ccc2oc(NC(=O)c3ccc(Nc4ccc([N+](=O)[O-])cc4C)c([N+](=O)[O-])c3)nc2c1,105%
14,N#Cc1c(N)n(CCNC(=O)c2ccccc2)c2nc3ccccc3nc12,44.7%
15,O=C(COc1cccc(/C=C2\COc3ccccc3C2=O)c1)Nc1nccs1,-48.4% (active)
16,N#Cc1nnn(-c2ccc(S(N)(=O)=O)cc2)c1NC(=O)CCl,92.4%
17,C=CCSSC1N=CNc2nc[nH]c21 (stereo not given),34.9%
18,COc1ccc(-c2nnc(SCC(=O)c3ccc(Cl)cc3)o2)cc1,109%
19,O=C(Cc1ccc(/C=C/C(=O)c2ncc[nH]2)cc1)Nc1ccccc1,29.1%
20,COc1ccc2[nH]cc(-c3noc(C(=O)c4cn(C)c5ccc(F)cc45)n3)c2c1,95.4%
